# Source: the supplement of paper PMC10849652
# The full data set covers some 7,900 targets. This sample favours those with a hit. About 0.6% of all pairs of compound and target were hits. Values without a mark were called inactive.
# Columns and labels:
# Experiment in all cases: log2 fold change, soluble protein after heating vs DMSO (PISA); higher = thermal stabilisation; K562 cells, 10 uM, 30 min; active = over 0.2 and 3.5 SD of the protein, either way, in both replicates (recomputed)
# [1] = compound: CC[C@@H]1C(=O)N(C)c2cnc(Nc3ccc(C(=O)NC4CCN(C)CC4)cc3OC)nc2N1C1CCCC1
# Outline: (§1)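 K562 cells at 2×10^6 cells/mL were treated with 10 μM compound for 30 min. Aliquots were heated for 3 min across 48°C-58°C, pooled, and extracted in PBS with 0.5% NP-40 at 4°C; soluble protein was the supernatant after 21,000xg for 90 min. Soluble protein was quantified by TMTpro 16plex LC-MS/MS with channel sums equalised, and reported as log2 fold change in thermal stability against DMSO controls, with values from duplicates.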
# volasertib = compound: CC[C@@H]1C(=O)N(C)c2cnc(Nc3ccc(C(=O)N[C@H]4CC[C@H](N5CCN(CC6CC6)CC5)CC4)cc3OC)nc2N1C(C)C [volasertib]
# Outline: as §1
# [2] = compound: CC[C@H](C)N1C=C(C2=C(C=C(C=C21)C3=CN=C(C=C3)N4CCNCC4)C(=O)NCC5=C(C=C(NC5=O)C)C)C
# Outline: as §1
# epoxomicin = compound: CC[C@H](C)[C@@H](C(=O)N[C@@H]([C@@H](C)O)C(=O)N[C@@H](CC(C)C)C(=O)[C@]1(CO1)C)NC(=O)[C@H]([C@@H](C)CC)N(C)C(=O)C [epoxomicin]
# Outline: as §1
# [3] = compound: CCn1c(C(=O)N(C2CC2)C2CC2)cc2c3c(ncn3C)c(Nc3cc(C)n(C)n3)nc21
# Outline: as §1
# [4] = compound: CCn1cc(-c2ccnc3[nH]c(-c4cccc(CN(C)C)c4)cc23)c(-c2ccc(NC(=O)N(C)C)cc2)n1
# Outline: as §1
# [5] = compound: CN(C)CC(=O)Nc1ccc2[nH]c(=O)c3ccccc3c2c1
# Outline: as §1
# rosiglitazone = compound: CN(CCOC1=CC=C(C=C1)C[C@H]2C(=O)NC(=O)S2)C3=CC=CC=N3 (racemic) [rosiglitazone]
# Outline: as §1
# [6] = compound: CN1C2=C(C3=C1C(=O)N(N=C3)CC4=CC(=CC=C4)N)SC(=C2)S(=O)C
# Outline: as §1
# [7] = compound: CN1CCC(CNc2ccc3ncc(-c4cccc(OC(F)(F)F)c4)n3n2)CC1
# Outline: as §1
# saracatinib = compound: CN1CCN(CCOc2cc(OC3CCOCC3)c3c(Nc4c(Cl)ccc5c4OCO5)ncnc3c2)CC1 [saracatinib]
# Outline: as §1
# sotrastaurin = compound: CN1CCN(c2nc(C3=C(c4c[nH]c5ccccc45)C(=O)NC3=O)c3ccccc3n2)CC1 [sotrastaurin]
# Outline: as §1
# alvocidib = compound: CN1CC[C@H](c2c(O)cc(O)c3c(=O)cc(-c4ccccc4Cl)oc23)[C@H](O)C1 [alvocidib]
# Outline: as §1
# Tubastatin A = compound: CN1CCc2c(c3ccccc3n2Cc2ccc(C(=O)NO)cc2)C1 [Tubastatin A]
# Outline: as §1
# [8] = compound: CNC(=O)C1=CC=CC=C1NC2=NC(=NC=C2Cl)NC3=C(C=C(C=C3)N4CCOCC4)OC
# Outline: as §1
# defactinib = compound: CNC(=O)c1ccc(Nc2ncc(C(F)(F)F)c(NCc3nccnc3N(C)S(C)(=O)=O)n2)cc1 [defactinib]
# Outline: as §1
# rucaparib = compound: CNCc1ccc(-c2[nH]c3cc(F)cc4c3c2CCNC4=O)cc1 [rucaparib]
# Outline: as §1
# [9] = compound: CNc1nc(-c2ccc3c(N)n[nH]c3c2)cc(N2C[C@@H](C(=O)NC3CCCCC3)CC[C@H]2C)n1
# Outline: as §1
# encorafenib = compound: COC(=O)N[C@@H](C)CNc1nccc(-c2cn(C(C)C)nc2-c2cc(Cl)cc(NS(C)(=O)=O)c2F)n1 [encorafenib]
# Outline: as §1
# [10] = compound: COC(=O)[C@H](CCSC)NC(=O)C1=C(C=C(C=C1)NC[C@H](CS)N)C2=CC=CC=C2
# Outline: as §1
# UniProt Q9Y4E8, sequence (Q9Y4E8 whole entry, looked up): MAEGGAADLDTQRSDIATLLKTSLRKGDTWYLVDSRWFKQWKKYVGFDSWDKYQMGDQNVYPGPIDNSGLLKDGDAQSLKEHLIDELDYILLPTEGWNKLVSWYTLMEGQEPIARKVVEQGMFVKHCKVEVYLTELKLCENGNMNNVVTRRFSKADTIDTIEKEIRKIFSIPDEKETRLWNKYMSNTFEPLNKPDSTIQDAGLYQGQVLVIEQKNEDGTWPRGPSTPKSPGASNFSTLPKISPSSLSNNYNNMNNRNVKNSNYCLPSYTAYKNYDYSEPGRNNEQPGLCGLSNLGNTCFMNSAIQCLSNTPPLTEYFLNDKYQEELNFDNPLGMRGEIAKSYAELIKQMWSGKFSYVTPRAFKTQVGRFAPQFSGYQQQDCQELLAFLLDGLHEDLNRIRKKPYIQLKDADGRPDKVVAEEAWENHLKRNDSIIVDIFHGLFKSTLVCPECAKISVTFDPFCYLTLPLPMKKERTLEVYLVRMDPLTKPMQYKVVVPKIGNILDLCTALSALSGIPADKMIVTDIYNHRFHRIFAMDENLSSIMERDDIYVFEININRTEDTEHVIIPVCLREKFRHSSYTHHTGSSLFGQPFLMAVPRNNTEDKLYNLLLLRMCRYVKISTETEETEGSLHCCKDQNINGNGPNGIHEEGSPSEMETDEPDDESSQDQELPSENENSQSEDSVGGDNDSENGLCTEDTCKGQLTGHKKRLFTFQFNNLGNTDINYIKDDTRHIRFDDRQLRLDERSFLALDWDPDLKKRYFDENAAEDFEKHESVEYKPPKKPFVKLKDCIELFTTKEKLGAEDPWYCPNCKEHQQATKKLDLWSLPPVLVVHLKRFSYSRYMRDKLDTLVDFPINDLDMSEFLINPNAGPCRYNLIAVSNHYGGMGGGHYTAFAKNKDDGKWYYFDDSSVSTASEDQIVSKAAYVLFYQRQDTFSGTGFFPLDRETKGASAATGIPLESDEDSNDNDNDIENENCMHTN
# UniProt Q96AJ9, sequence (Q96AJ9 whole entry, looked up): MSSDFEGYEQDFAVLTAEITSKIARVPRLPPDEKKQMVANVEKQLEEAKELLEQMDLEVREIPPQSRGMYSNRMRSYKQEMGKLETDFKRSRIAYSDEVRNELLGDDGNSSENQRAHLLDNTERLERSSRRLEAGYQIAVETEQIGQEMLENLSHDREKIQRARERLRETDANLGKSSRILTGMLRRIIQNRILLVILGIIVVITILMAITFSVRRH
# UniProt P02585, sequence (P02585 whole entry, looked up): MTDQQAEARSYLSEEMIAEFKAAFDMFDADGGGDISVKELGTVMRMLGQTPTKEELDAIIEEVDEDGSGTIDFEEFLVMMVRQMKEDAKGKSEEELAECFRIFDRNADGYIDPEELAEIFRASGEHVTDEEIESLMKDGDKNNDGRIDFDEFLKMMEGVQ
# UniProt Q9NUM4, sequence (Q9NUM4 whole entry, looked up): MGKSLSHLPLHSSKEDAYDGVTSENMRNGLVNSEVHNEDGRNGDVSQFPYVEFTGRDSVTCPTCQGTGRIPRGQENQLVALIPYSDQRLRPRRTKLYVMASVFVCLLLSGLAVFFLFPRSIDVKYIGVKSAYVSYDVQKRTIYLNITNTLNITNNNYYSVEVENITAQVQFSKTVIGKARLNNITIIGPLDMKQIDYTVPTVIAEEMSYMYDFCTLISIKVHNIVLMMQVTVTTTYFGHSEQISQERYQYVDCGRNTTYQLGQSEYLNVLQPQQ
# UniProt Q86SZ2, sequence (Q86SZ2 whole entry, looked up): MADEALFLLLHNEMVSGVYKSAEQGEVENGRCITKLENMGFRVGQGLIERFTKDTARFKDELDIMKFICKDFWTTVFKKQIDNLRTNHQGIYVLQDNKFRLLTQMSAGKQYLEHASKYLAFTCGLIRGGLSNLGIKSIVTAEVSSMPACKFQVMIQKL
# UniProt Q9BTX3, sequence (Q9BTX3 whole entry, looked up): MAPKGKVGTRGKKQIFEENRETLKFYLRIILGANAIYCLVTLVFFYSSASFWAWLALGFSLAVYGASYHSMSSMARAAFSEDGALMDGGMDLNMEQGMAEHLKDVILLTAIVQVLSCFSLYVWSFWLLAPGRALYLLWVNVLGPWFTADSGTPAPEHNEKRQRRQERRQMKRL
# UniProt Q5T3F8, sequence (Q5T3F8 whole entry, looked up): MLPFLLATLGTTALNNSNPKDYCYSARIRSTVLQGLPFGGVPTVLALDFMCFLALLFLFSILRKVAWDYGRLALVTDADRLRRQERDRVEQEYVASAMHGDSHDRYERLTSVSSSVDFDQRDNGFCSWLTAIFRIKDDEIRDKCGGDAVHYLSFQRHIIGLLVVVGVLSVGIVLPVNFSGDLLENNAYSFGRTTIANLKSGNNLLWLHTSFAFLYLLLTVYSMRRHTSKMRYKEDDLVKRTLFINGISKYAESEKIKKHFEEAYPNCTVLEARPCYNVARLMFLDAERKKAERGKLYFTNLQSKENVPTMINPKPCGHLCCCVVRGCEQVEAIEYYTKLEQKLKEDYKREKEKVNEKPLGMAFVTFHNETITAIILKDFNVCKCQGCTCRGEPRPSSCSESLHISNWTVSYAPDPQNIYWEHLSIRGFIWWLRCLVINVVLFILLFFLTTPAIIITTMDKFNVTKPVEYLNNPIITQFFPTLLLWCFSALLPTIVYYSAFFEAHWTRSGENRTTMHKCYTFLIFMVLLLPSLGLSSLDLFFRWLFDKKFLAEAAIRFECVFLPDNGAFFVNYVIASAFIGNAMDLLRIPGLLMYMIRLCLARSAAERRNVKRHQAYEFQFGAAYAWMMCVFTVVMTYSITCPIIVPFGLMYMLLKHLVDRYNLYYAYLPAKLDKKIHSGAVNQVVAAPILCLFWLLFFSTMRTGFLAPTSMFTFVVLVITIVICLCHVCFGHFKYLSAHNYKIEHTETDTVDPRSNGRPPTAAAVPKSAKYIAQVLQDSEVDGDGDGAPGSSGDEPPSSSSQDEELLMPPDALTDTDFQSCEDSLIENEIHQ
# UniProt P43897, sequence (P43897 whole entry, looked up): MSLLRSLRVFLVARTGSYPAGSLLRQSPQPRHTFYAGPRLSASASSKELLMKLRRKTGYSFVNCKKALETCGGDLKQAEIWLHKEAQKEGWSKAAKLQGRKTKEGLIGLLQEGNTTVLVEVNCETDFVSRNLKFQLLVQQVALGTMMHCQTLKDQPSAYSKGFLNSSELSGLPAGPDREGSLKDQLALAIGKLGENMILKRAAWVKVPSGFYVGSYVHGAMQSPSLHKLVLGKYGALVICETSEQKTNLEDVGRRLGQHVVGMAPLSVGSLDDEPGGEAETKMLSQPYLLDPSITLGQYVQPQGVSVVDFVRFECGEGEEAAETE
# UniProt P12956, sequence (P12956 whole entry, looked up): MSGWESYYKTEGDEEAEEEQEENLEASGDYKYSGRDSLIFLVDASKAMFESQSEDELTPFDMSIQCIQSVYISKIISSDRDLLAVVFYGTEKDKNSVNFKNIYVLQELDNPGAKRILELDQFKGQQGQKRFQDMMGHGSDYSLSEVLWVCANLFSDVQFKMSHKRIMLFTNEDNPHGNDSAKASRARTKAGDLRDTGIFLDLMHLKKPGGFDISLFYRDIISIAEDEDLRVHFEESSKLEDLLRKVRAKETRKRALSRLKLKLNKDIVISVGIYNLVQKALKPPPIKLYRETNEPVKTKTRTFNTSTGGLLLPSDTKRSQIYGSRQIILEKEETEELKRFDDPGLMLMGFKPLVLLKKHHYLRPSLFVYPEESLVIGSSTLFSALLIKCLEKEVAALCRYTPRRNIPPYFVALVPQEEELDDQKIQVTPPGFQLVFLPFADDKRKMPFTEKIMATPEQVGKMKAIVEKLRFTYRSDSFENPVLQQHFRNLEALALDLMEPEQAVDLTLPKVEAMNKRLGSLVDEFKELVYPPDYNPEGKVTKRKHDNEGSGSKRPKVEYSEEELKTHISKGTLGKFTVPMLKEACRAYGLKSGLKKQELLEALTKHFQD
# UniProt Q7Z7E8, sequence (Q7Z7E8 whole entry, looked up): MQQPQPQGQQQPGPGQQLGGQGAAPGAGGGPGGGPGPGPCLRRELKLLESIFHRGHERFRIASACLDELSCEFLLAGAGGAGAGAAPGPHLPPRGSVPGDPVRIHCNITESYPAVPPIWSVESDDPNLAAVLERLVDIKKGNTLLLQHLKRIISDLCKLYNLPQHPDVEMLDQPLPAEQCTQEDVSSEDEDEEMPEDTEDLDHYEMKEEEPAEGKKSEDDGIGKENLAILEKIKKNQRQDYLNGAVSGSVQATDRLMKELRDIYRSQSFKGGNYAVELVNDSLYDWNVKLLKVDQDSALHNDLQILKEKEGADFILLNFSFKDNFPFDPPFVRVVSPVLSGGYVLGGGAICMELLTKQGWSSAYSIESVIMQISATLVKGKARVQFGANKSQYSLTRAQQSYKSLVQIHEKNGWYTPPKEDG
# UniProt Q9NV66, sequence (Q9NV66 whole entry, looked up): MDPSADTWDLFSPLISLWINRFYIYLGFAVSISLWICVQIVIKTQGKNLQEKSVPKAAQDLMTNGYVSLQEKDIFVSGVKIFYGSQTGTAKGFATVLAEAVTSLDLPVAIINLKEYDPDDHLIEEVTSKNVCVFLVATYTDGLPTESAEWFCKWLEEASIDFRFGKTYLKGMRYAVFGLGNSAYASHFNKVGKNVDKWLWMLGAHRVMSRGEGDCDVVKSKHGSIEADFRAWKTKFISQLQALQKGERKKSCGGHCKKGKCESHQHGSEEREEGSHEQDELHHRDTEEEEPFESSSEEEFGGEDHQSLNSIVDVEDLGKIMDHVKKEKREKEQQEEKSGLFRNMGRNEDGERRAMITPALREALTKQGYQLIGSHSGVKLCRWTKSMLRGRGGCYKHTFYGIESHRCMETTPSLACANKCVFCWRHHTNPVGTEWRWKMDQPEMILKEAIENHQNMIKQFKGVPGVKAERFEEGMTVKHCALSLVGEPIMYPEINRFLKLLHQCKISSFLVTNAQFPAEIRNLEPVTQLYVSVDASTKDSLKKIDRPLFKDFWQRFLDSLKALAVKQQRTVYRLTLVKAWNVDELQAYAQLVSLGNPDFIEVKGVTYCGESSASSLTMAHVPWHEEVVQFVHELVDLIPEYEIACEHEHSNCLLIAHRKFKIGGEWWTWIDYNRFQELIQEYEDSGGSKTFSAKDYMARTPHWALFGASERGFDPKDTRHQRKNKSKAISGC
Target,log2 fold change [1],log2 fold change (volasertib),log2 fold change [2],log2 fold change (epoxomicin),log2 fold change [3],log2 fold change [4],log2 fold change [5],log2 fold change (rosiglitazone),log2 fold change [6],log2 fold change [7],log2 fold change (saracatinib),log2 fold change (sotrastaurin),log2 fold change (alvocidib),log2 fold change (Tubastatin A),log2 fold change [8],log2 fold change (defactinib),log2 fold change (rucaparib),log2 fold change [9],log2 fold change (encorafenib),log2 fold change [10]
TMEM208 (UniProt Q9BTX3),-0.071,-0.208,-0.048,-0.03,-0.046,-0.022,0.274,0.081,-0.02,0.036,-0.047,-0.02,-0.039,0.003,-0.142,-0.023,-0.045,-0.099,0.145,-0.164
VTI1A (UniProt Q96AJ9),0.051,-0.002,-0.026,0.006,0.039,0.068,0.028,-0.017,0.01,-0.219 (active),0.101,0.027,-0.002,-0.028,0.095,-0.03,-0.058,-0.042,-0.001,0.07
UBA6,-0.139,-0.189,0.057,0.029,-0.008,-0.031,0.033,0.016,0,0.001,-0.006,-0.125,-0.08,-0.047,0.041,-0.089,0.024,0.011,0.049,-0.032
VTA1 (UniProt Q9NP79),-0.172,-0.291 (active),0.06,0.024,0.026,-0.045,0.048,0.016,-0.041,-0.079,0.028,-0.022,-0.081,-0.046,0.045,-0.029,0.011,-0.011,0.023,-0.033
TMEM63B (UniProt Q5T3F8),-0.001,0.071,-0.019,0.039,0.041,0.011,-0.052,-0.052,0.042,-0.073,-0.084,-0.055,0.021,-0.015,0.019,0.015,-0.004,-0.068,0.023,0
XRCC6 (UniProt P12956),-0.205,-0.515 (active),0.095,0.072,-0.032,0.008,0.071,0.07,-0.014,-0.172,-0.013,-0.114,-0.187,0.099,-0.047,-0.264 (active),-0.007,-0.015,0.048,-0.041
UBE2Q1 (UniProt Q7Z7E8),-0.087,-0.295 (active),0.015,-0.042,-0.075,-0.048,0.027,0.061,-0.007,-0.212,-0.023,-0.001,-0.069,0.027,0.05,-0.143,-0.008,0.048,0.04,-0.017
USP15 (UniProt Q9Y4E8),-0.095,-0.32 (active),0.066,0.03,-0.032,-0.056,0.031,0.058,-0.006,-0.129,-0.013,-0.093,-0.069,0.014,0.049,-0.093,0.032,0.019,0.061,-0.031
USP34 (UniProt Q70CQ2),-0.215,-0.455 (active),-0.023,0.02,-0.027,-0.043,0.014,0.065,0.015,-0.201,0.006,-0.102,-0.274,0.069,-0.049,-0.164,-0.055,-0.015,0.08,0.002
TNNC2 (UniProt P02585),0.042,0.07,-0.031,-0.037,0.016,0.04,-0.006,0.006,-0.053,-0.015,0.007,0.095,-0.009,-0.139,-0.035,0.012,-0.025,-0.056,-0.049,0.037
TYW1 (UniProt Q9NV66),-0.02,-0.341 (active),0.052,0.03,-0.009,-0.002,0.031,0.036,0.014,0.088,0.089,-0.059,-0.064,-0.033,0.031,-0.055,0.052,-0.061,0.028,-0.059
UHRF1BP1 (UniProt Q6BDS2),0.137,0.131,0.036,-0.067,-0.013,-0.105,0.012,0.019,-0.09,0.211 (active),0.011,0.049,-0.043,0.016,-0.013,-0.064,-0.007,0.048,-0.012,0.017
TSFM (UniProt P43897),-0.003,-0.092,0.046,0.212,-0.062,0.074,0.081,0.069,-0.041,-0.056,0.057,-0.157,-0.132,0.063,0.021,-0.166,-0.001,-0.073,0.167,-0.082
TMEM106B (UniProt Q9NUM4),0.025,-0.032,-0.05,-0.11,-0.026,-0.007,-0.05,0.022,0.012,-0.13,0.123,0.027,0.02,-0.121,-0.037,0.021,-0.007,-0.145,-0.037,-0.059
TRAPPC6B (UniProt Q86SZ2),-0.015,-0.002,-0.011,0.146,0.009,-0.05,-0.01,-0.008,-0.026,-0.08,0.035,-0.068,-0.055,0.031,-0.034,-0.046,0.012,0.008,-0.02,0.022
